Assay outcomes as filed in PubChem.
Only some compounds are listed: those with a hit (about 18% of all), similar ones and a draw of the others.
DT40 TDP1 CPT = DT40-hTDP1 cell growth loss with CPT | chicken DT40 Tdp1-/-;hTDP1 cells + 20 nM CPT, ATP luminescence, 48 h | AID 686979 | actives 12% (n = 420,000) | Potency, µM (highest dose often 46.2 µM), usual class: inhibitors; further: nearly all actives have a fitted effect of over 55% in size
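Cell growth measured by CellTiter-Glo luminescence after a minimum 48 h, 37 C compound exposure with 20 nM CPT in Tdp1-knockout DT40 cells stably expressing hTDP1, seeded 400/well; qHTS titration format.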
IL-1B inflam inh = inhibitors of inflammasome signaling (IL-1 beta secretion) | activity change, % at 57.5 µM | actives 4.7% (n = 360,000) | THP-1 LPS/ATP IL-1B secretion, AlphaLISA, 16 h; hits give low values; in the data active means activity change below about -50%; inconclusive means mostly about -30% to -49%
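THP-1 cells pretreated 1 hr with compounds (up to 57.5 uM final), then stimulated with LPS (250 ng/mL final) plus ATP (1.25 mM final); secreted IL-1B measured by AlphaLISA after 16 hr, decreased signal indicating inhibition.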
DT40 TDP1 no CPT = qHTS for Inhibitors of human tyrosyl-DNA phosphodiesterase 1 (TDP1): qHTS in cells in absence of CPT | DT40 Tdp1-/- hTDP1 cells, no CPT, ATP luminescence, 48 h | Potency, µM (titrated, usually from 46.2 µM), actives largely listed as inhibitors | actives 15% (n = 420,000); further: nearly all actives have a fitted effect of over 55% in size
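Readout: luminescence from CellTiter-Glo after 30 min in the dark at RT. Cells: DT40 Tdp1-/- with stable hTDP1, 400/well. Exposure: compounds alone, ≥48 hr, 37 °C.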
TGFb inhibitor = inhibitors of TGF-b signaling | HepG2 CAGA-GFP TGF-b/SMAD3 reporter, GFP fluorescence, 18 h; TGF-beta stimulated, 500 pg/mL final | Potency, µM (series often up to 46.1 µM), hits mostly inhibitors | actives 1.2% (n = 410,000) | AID 588855; further: nearly all actives have a fitted effect of over 65% in size
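Cell-based qHTS in HEPG2 carrying a CAGA-GFP Smad reporter; compounds added before 500 pg/mL final TGF-beta, 18 h incubation at 37 degrees C, GFP fluorescence quantified per cell by imaging cytometry.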
HepG2 tox-1 = kills HepG2 cells in TGF-b inhibitor counter-screen; HepG2 CAGA-GFP viability, ATP luminescence, 18 h; Potency, µM (series often up to 46.1 µM), usual class: cytotoxic; actives 0.76% (n = 410,000)
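CellTiter-Glo luminescence gave cytotoxicity after 18 hours at 37 degrees C. The cells were HepG2 CAGA-GFP in 1% FBS DMEM, stimulated with 500 pg/mL TGF-beta after compound addition. %Activity was normalised to no-cell wells (complete cell-killing) and DMSO (no toxicity), and curves were fitted and classified.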
TDP1 block = inhibitors of human tyrosyl-DNA phosphodiesterase TDP1. actives 0.28% (n = 350,000). Potency, µM (top dose mostly 130 µM), actives largely listed as inhibitors. Q9NUW8. recombinant TDP1, AlphaScreen DNA substrate cleavage. AID 485290; further: nearly all actives have a fitted effect of over 40% in size
Target sequence (Q9NUW8 whole entry, looked up): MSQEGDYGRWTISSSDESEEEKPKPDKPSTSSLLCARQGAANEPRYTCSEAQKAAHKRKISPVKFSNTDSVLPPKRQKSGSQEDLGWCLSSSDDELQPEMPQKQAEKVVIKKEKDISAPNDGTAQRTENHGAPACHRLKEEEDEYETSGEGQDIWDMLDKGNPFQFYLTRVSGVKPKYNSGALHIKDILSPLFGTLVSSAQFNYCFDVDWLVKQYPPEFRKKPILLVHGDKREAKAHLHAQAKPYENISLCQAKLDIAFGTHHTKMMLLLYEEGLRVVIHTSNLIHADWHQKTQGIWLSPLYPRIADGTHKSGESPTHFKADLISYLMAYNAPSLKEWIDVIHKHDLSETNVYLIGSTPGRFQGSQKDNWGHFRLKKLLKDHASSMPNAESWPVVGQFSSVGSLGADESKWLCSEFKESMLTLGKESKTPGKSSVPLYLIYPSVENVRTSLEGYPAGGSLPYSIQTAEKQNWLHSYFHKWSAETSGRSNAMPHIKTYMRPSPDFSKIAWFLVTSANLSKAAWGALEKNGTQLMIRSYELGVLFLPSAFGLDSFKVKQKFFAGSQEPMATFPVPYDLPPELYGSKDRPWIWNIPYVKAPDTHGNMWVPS
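Enzyme-compound mixtures sat 15 min at room temperature, followed by a 5 min reaction with 15 nM final substrate and 10 min with AlphaScreen beads. Recombinant human Tdp1 was used at 1 nM final.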
TGFb CAGA inh = TGF-b pathway inhibition, cherry-pick retest | shares compounds with TGFb inhibitor | HepG2 CAGA-GFP TGF-b reporter, GFP fluorescence, 18 h; cells stimulated with TGF-beta, 500 pg/mL | Potency, µM (top dose mostly 46.1 µM), hits mostly inhibitors | actives 63% (n = 1,600) | AID 720534; further: nearly all actives have a fitted effect of over 65% in size
HepG2 tox-2 = toxic to HepG2 cells in TGF-b counterscreen; shares compounds with TGFb inhibitor; Potency, µM (titrated, usually from 46.1 µM), hits mostly inhibitors; actives 27% (n = 1,600); HepG2 CAGA-GFP viability, ATP luminescence, 18 h; cells stimulated with TGF-beta, 500 pg/mL; further: nearly all actives have a fitted effect of over 70% in size
CCL64 TGFb inh = TGF-b inhibition, CCL64 orthogonal assay; actives 41% (n = 1,600); CCL64 CAGA-GFP reporter, TGF-b stimulated, GFP fluorescence, 18 h; shares compounds with TGFb inhibitor; Potency, µM (top dose mostly 46.1 µM), hits mostly inhibitors; further: nearly all actives have a fitted effect of over 65% in size
COP TGFb inh = validation of TGF-b inhibitors in HepG2 COP promoter reporter | shares compounds with TGFb inhibitor | HepG2 COP-GFP TGF-b reporter, GFP fluorescence, 18 h; cells stimulated by added recombinant TGF-beta | Potency, µM (highest dose often 46.1 µM), most hits filed as inhibitors | actives 3% (n = 1,600) | AID 720537; further: nearly all actives have a fitted effect of over 70% in size
A number is an active result; i = inactive; ? = inconclusive; nt = no result given; [ ] = another dose, or the depositor's remark. Unless noted, the call rests on the fitted dose curve; in most records, active means well fitted curve in the direction sought with a large enough effect; inconclusive means small, poorly fitted or top-dose-only effect, or another doubt; inactive means no such curve, though single readings can be large; an effect the other way counts as inactive or inconclusive.

SMILES	DT40 TDP1 CPT	IL-1B inflam inh	DT40 TDP1 no CPT	TGFb inhibitor	HepG2 tox-1	TDP1 block	TGFb CAGA inh	HepG2 tox-2	CCL64 TGFb inh	COP TGFb inh
Cc1ccc(C)c(N2N=C(C(=O)Nc3ccccc3N3CCCC3)CCC2=O)c1	?	i	21µM	22µM	i	i	12µM	i	?	i
CN(C)/C=C(/C(=O)c1ccccc1)n1cncn1	i	i	i	i	i	i	nt	nt	nt	nt
COc1ccc(Cl)cc1NC(=O)CN1c2ccccc2CC1C (centres undefined)	?	i	?	?	i	i	?	i	?	i
CSC12CCCN(CCC(C(C)(C)C)C1)C2=O (centres undefined)	i	i	i	nt	nt	nt	nt	nt	nt	nt
O=C(c1ccc2c(c1)OCO2)C1CCCN(Cc2ccc(OC(F)F)cc2)C1 (centres undefined)	?	i	?	?	i	i	?	?	?	i
O=C(Nc1ccc(C(F)(F)F)cc1)N1CCN(c2ccnc3cc(Cl)ccc23)CC1	23µM	-65	16µM	11µM	i	i	23µM	?	?	i
O=[N+]([O-])c1ccc(C[n+]2ccccc2)cc1	i	i	i	i	i	i	nt	nt	nt	nt
COc1cc(/C=N/n2cc(-c3ccccc3)[nH]c2=S)cc(OC)c1O	?	i	?	16µM	i	i	15µM	i	i	i
CC(C)C(OC(=O)C1=Cc2ccccc2OC1)C(=O)NCC1CCCO1 (centres undefined)	i	i	?	i	i	nt	nt	nt	nt	nt
O=C1[C@@H](Oc2ccccc2)[C@@H](c2cnc3ccccc3c2)N1c1ccccc1	21µM	i	15µM	11µM	i	nt	21µM	i	16µM	i
Cc1csc2c(N3CCN(C(=O)c4ccc(C(C)(C)C)cc4)CC3)ncnc12	?	i	4.1µM	11µM	i	i	9.2µM	i	?	i
C[C@@H]1Cc2[nH][nH]c(=O)c2[C@H](C)O1	i	i	i	nt	nt	nt	nt	nt	nt	nt
CC12CCC(=O)N1C(C(=O)NNC(=O)COc1ccccc1Cl)CS2 (centres undefined)	?	i	?	i	i	i	nt	nt	nt	nt
Cc1ccccc1NC1=NCC(c2ccc([N+](=O)[O-])cc2)S1 (centres undefined)	?	i	?	4.5µM	i	i	13µM	?	8.2µM	i
O=C1CCC(C(=O)OCc2nnc(-c3ccccc3)o2)=NN1	i	i	i	i	i	i[0.505 µM]	nt	nt	nt	nt
Cc1cc(C(=O)NCC2CCC3(CCN(Cc4ccccc4C)CC3)O2)n(C)n1 (centres undefined)	i	nt	i	nt	nt	nt	nt	nt	nt	nt
O=C(Nc1cccc(Cl)c1)c1ccc(F)c(S(=O)(=O)NCc2cccs2)c1	?	?	?	10µM	i	i	?	?	?	i
CCOc1ccccc1CNC(=O)c1ccc(Sc2ccc(Cl)cc2)c(NC(C)=O)c1	?	i	?	?	i	i	?	i	?	i
COC(=O)[C@@]1(Cc2ccc(OC)cc2)[C@H]2c3cc(C(=O)N4CCCC4)n(Cc4c(CO)[nH]cc(C)c4=O)c3C[C@H]2CN1C(=O)c1ccccc1	?	i	?	?	i	i	i	i	i	i
O=C(c1ccc2c3c(cccc13)CC2)C1CCCN(Cc2ccncc2)C1 (centres undefined)	13µM	?	9.2µM	7.9µM	i	i	i	?	?	i
CC1C(=O)N(Cc2cn(Cc3ccco3)nn2)CCS(=O)(=O)N1Cc1ccc(-c2ccccc2Cl)cc1 (centres undefined)	?	?	?	?	i	nt	nt	nt	nt	nt
O=C(Nc1cccc(Cl)c1)Nc1csc([N+](=O)[O-])c1	2.9µM	nt	2.3µM	?	10µM	i	10µM	16µM	9.2µM	i
COc1ccc2cc(CNCCOCCOCCNCc3ccc4cc(OC)ccc4c3)ccc2c1	2.6µM	-99	2.6µM	3.2µM	4µM	nt	i	21µM	4.6µM	?
O=C(NC(=S)Nc1cccc(Cl)c1Cl)C1CC1	13µM	i	?	1.3µM	i	i	1.8µM	3.7µM	15µM	i
Cc1cccc(C2(c3cccc(C)c3)CC2C(=O)Nc2ccc([N+](=O)[O-])cc2O)c1 (centres undefined)	8.2µM	-98	5.2µM	7.9µM	11µM	i	6.5µM	12µM	7.3µM	i
SMILES	DT40 TDP1 CPT	IL-1B inflam inh	DT40 TDP1 no CPT	TGFb inhibitor	HepG2 tox-1	TDP1 block	TGFb CAGA inh	HepG2 tox-2	CCL64 TGFb inh	COP TGFb inh
O=C(O)c1ccccc1Cc1ccccc1	nt	nt	nt	nt	nt	i	nt	nt	nt	nt
Cc1ccc(SCC(=O)Nc2ccc3oc(-c4ccc(F)cc4)nc3c2)cc1	?	nt	?	i	i	i	nt	nt	nt	nt
CCNC(=O)CSc1nnc(-c2cc(-c3ccc(Cl)cc3)nc3ccccc23)o1	i	i	i	i	i	i	nt	nt	nt	nt
O=C(C(=O)c1cc(Br)ccc1O)c1cc(Br)ccc1O	?	-84	23µM	6.3µM	i	nt	6.5µM	12µM	4.6µM	i
O=C(c1ccccc1F)N1CCN(c2ccc([N+](=O)[O-])c(N3CCOCC3)c2)CC1	i	i	i	i	i	i	nt	nt	nt	nt
Clc1ccc(OCCOCCN2CCCCC2)c(Br)c1	i	i	i	i	i	i	nt	nt	nt	nt
CC(=O)c1cccc(N=c2scc(-c3ccc(S(=O)(=O)N4CCOCC4)cc3)n2CCO)c1	6.5µM	i	2.6µM	?	i	i	i	i	?	i
CCSc1ccc([C@@H]2[C@@H]3C(=O)N(CC)C(=O)[C@@H]3[C@]3(C(=O)OC)CCCN23)cc1	?	i	23µM	?	i	i	?	i	i	i
O=C1CCN(CCc2ccccc2)CCN1C(CSc1ccc(Br)cc1)Cc1ccccc1 (centres undefined)	nt	nt	nt	i	i	i	nt	nt	nt	nt
Cc1ccc(SCCNC(=O)c2ccc(C)c(S(=O)(=O)Nc3cccc(C)c3)c2)cc1	?	-57	i	13µM	i	i	?	?	?	i
COc1ccc(-c2cc3ccccc3oc2=O)cc1NC(=O)c1ccc([N+](=O)[O-])o1	21µM	i	15µM	6.3µM	i	i	1.8µM	?	i	i
CCc1ccc(CNC(=O)c2cc(-c3ccc(Cl)s3)nc3ccccc23)cc1	?	nt	?	i	i	i	nt	nt	nt	nt
